# According to paper PMC7862700, “An all-to-all approach to the identification of sequence-specific readers for epigenetic DNA modifications on cytosine”:
# Key:
# Experiment in all cases: DAPPL (digital affinity profiling via proximity ligation, sequencing); 10 mM Tris-HCl pH 7.5, 50 mM NaCl, 1 mM DTT, 4% glycerol, room temperature, 30 min; GST-TFs on glutathione beads, 16-mer random dsDNA library, 0.1% formaldehyde crosslink after washing; high values mean tight binding
# FLI1 = target: T1, FLI1 (Homo sapiens, UniProt Q01543 1-452); conditions: protein: recombinant; tags: N-terminal GST; dsDNA, one strand shown
# T1 sequence: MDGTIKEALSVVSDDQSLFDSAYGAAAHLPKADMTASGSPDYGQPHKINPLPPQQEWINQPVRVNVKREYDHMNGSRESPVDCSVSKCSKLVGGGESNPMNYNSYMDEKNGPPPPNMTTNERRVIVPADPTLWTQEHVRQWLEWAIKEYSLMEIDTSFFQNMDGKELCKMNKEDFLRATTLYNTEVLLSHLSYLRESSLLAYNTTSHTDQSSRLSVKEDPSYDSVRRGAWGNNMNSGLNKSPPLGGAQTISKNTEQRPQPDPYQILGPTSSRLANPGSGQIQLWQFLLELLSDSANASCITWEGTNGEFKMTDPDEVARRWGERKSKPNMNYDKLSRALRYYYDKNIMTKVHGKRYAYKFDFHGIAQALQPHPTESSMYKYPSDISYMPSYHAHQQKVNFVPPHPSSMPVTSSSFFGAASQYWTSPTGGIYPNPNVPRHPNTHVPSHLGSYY
# Procedure, shortened: (§1)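 The binding signal reported is, for every hexamer, its read frequency for a factor over its read frequency for the tag-only sample. Reads came from pools of yeast-expressed, GST-fused human transcription factors on glutathione beads, barcoded with DNA and mixed with that sample, which were incubated with 200 nmole of a random double-stranded 16-mer DNA library in Tris/NaCl/DTT/glycerol buffer at room temperature for 30 min. After washing, the pools were crosslinked with 0.1% formaldehyde, proximity-ligated with BsaI/T4 ligase for 1 h at 37 °C, PCR-amplified and sequenced on an Illumina NextSeq500.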
# ELK1 = target: T2, ELK1 (Homo sapiens, UniProt P19419 1-428); conditions: protein: recombinant; tags: N-terminal GST; dsDNA, one strand shown
# T2 sequence: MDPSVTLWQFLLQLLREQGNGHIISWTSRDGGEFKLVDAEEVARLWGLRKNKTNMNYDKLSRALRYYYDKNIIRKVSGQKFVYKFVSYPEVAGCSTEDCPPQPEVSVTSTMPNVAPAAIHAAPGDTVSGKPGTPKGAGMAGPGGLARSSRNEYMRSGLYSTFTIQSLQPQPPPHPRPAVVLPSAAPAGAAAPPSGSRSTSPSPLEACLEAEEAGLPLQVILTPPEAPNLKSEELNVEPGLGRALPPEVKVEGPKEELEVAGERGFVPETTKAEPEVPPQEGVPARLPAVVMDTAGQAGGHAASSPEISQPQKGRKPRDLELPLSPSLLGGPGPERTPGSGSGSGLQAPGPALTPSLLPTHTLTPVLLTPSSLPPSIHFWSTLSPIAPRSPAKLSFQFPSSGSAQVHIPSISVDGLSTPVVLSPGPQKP
# Procedure, shortened: as §1
# GABPA = target: T3, GABPA (Homo sapiens, UniProt Q06546 1-454); conditions: protein: recombinant; tags: N-terminal GST; dsDNA, one strand shown
# T3 sequence: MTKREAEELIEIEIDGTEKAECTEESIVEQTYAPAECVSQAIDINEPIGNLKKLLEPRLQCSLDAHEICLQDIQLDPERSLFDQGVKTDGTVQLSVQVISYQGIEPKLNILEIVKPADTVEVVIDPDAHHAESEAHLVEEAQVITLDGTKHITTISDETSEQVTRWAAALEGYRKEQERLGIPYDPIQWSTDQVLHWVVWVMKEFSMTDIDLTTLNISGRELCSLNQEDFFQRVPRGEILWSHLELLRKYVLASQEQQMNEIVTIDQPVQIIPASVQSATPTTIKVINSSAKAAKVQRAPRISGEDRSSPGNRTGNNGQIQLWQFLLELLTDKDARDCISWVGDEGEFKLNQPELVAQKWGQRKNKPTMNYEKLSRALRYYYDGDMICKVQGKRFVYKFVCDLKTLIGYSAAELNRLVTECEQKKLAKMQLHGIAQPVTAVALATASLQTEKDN
# Procedure, shortened: as §1
# ERG = target: T4, ERG (Homo sapiens, UniProt P11308 1-479); conditions: protein: recombinant; tags: N-terminal GST; dsDNA, one strand shown
# T4 sequence: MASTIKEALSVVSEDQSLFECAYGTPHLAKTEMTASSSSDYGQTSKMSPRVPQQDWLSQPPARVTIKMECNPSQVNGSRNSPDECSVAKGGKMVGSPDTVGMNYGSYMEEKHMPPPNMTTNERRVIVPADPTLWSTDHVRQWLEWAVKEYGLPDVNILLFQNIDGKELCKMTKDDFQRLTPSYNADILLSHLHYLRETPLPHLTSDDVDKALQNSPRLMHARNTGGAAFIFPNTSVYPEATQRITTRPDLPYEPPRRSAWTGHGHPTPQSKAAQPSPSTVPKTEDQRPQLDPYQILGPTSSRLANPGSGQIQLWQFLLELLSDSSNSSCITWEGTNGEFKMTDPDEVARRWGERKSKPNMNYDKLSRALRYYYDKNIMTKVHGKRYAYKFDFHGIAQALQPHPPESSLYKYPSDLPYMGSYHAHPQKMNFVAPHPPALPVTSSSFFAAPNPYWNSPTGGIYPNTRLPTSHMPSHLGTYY
# Procedure, shortened: as §1
# ELF1 = ELF1 (Homo sapiens, UniProt P32519 1-619); conditions: protein: recombinant; tags: N-terminal GST; dsDNA, one strand shown
# Sequence of ELF1 (P32519 whole entry): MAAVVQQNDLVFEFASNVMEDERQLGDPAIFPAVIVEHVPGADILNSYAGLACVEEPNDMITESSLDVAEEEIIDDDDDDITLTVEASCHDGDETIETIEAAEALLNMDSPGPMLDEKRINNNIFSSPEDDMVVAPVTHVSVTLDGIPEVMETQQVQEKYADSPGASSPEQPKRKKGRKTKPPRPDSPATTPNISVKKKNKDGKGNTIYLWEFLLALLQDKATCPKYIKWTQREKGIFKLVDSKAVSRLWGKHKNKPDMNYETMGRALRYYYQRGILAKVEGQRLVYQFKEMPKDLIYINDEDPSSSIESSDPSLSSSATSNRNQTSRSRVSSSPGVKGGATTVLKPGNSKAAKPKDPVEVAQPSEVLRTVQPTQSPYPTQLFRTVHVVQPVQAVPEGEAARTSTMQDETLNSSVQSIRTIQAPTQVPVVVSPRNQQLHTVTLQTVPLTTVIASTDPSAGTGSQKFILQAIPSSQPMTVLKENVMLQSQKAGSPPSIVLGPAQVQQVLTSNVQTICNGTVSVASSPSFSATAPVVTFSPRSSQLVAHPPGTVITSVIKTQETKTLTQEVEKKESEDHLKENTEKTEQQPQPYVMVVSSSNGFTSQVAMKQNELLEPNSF
# Procedure, shortened: as §1
# EHF = target: T5, EHF (Homo sapiens, UniProt Q9NZC4 1-300); conditions: protein: recombinant; tags: N-terminal GST; dsDNA, one strand shown
# T5 sequence: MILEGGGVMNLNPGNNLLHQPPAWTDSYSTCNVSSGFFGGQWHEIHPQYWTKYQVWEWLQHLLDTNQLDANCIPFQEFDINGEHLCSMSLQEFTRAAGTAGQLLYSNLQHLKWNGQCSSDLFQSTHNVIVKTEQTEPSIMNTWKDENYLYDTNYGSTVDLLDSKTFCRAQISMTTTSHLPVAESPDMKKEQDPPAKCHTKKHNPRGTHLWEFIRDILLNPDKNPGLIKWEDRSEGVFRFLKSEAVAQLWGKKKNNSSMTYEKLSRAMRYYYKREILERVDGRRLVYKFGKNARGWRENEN
# Procedure, shortened: as §1
# SPI1 = SPI1 (Homo sapiens, UniProt P17947 1-270); conditions: protein: recombinant; tags: N-terminal GST; dsDNA, one strand shown
# Procedure, shortened: as §1
# SPIB = SPIB (Homo sapiens, UniProt Q01892 1-262); conditions: protein: recombinant; tags: N-terminal GST; dsDNA, one strand shown
# Sequence of SPIB (Q01892 whole entry): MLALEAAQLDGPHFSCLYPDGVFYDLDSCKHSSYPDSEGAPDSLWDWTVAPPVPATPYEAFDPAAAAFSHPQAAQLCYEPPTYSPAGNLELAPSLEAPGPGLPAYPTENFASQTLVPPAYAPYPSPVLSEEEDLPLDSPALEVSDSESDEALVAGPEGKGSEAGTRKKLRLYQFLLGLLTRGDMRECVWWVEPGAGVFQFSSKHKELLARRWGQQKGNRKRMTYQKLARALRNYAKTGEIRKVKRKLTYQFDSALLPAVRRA
# Procedure, shortened: as §1
# ELK3 = target: T6, ELK3 (Homo sapiens, UniProt P41970 1-407); conditions: protein: recombinant; tags: N-terminal GST; dsDNA, one strand shown
# T6 sequence: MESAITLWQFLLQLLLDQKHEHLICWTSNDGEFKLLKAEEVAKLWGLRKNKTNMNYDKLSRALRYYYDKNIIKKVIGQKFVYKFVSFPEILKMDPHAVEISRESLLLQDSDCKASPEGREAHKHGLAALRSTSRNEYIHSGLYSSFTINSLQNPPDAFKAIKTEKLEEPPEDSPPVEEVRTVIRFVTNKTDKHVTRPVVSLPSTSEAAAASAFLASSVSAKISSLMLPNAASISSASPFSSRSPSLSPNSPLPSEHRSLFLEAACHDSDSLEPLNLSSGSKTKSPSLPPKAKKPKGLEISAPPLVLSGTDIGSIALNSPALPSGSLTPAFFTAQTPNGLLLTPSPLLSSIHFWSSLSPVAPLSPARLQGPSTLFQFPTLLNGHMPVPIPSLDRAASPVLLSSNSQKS
# Procedure, shortened: as §1
# FEV = target: T7, FEV (Homo sapiens, UniProt Q99581 1-238); conditions: protein: recombinant; tags: N-terminal GST; dsDNA, one strand shown
# T7 sequence: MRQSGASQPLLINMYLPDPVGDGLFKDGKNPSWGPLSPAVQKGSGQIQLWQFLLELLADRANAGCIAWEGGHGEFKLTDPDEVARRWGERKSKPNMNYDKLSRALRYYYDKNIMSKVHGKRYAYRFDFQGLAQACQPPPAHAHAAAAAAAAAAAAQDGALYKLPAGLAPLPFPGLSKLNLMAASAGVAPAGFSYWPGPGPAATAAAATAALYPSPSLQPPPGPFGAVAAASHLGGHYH
# Procedure, shortened: as §1
# ETV5 = ETV5 (Homo sapiens, UniProt P41161 1-510); conditions: protein: recombinant; tags: N-terminal GST; dsDNA, one strand shown
# Sequence of ETV5 (P41161 whole entry): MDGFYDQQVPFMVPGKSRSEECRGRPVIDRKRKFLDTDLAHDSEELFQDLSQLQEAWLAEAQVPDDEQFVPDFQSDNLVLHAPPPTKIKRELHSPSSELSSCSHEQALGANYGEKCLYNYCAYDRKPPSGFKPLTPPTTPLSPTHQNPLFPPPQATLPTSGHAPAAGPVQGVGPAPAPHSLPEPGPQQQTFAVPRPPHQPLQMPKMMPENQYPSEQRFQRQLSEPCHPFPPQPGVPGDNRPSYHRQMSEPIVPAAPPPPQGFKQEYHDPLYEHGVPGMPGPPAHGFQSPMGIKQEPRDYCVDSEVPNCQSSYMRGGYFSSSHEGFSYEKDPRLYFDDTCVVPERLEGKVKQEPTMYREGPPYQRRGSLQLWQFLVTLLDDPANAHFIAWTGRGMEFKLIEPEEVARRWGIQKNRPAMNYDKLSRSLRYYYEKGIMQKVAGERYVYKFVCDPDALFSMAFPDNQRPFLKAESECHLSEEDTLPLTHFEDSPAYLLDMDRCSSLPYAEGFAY
# Procedure, shortened: as §1
# HSF1 = HSF1 (Homo sapiens, UniProt Q00613 1-529); conditions: protein: recombinant; tags: N-terminal GST; chain copies: 3; dsDNA, one strand shown
# Sequence of HSF1 (Q00613 whole entry): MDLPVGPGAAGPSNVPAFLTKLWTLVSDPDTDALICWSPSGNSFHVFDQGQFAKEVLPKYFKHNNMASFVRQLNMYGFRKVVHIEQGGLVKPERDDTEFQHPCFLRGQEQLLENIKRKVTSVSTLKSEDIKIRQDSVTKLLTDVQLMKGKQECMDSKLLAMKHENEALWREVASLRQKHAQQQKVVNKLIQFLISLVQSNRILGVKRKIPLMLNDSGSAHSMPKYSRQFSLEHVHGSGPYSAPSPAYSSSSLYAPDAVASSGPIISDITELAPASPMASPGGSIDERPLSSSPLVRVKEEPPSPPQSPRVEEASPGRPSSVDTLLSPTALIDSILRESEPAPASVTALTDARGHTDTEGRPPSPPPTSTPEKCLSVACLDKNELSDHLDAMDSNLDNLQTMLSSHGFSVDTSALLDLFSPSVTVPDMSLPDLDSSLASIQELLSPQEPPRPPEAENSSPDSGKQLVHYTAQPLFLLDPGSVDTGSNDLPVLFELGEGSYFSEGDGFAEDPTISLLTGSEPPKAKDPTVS
# Procedure, shortened: as §1
# SPIC = target: T8, SPIC (Homo sapiens, UniProt Q8N5J4 1-248); conditions: protein: recombinant; tags: N-terminal GST; dsDNA, one strand shown
# T8 sequence: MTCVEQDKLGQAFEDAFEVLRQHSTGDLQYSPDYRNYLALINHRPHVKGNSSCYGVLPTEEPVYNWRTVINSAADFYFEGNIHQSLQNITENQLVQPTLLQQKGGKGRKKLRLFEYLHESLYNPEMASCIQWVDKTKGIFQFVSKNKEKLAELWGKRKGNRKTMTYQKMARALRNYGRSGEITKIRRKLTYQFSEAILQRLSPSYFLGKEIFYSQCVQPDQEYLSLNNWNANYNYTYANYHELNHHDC
# Procedure, shortened: as §1
# ELF4 = ELF4 (Homo sapiens, UniProt Q99607 1-663); conditions: protein: recombinant; tags: N-terminal GST; dsDNA, one strand shown
# Sequence of ELF4 (Q99607 whole entry): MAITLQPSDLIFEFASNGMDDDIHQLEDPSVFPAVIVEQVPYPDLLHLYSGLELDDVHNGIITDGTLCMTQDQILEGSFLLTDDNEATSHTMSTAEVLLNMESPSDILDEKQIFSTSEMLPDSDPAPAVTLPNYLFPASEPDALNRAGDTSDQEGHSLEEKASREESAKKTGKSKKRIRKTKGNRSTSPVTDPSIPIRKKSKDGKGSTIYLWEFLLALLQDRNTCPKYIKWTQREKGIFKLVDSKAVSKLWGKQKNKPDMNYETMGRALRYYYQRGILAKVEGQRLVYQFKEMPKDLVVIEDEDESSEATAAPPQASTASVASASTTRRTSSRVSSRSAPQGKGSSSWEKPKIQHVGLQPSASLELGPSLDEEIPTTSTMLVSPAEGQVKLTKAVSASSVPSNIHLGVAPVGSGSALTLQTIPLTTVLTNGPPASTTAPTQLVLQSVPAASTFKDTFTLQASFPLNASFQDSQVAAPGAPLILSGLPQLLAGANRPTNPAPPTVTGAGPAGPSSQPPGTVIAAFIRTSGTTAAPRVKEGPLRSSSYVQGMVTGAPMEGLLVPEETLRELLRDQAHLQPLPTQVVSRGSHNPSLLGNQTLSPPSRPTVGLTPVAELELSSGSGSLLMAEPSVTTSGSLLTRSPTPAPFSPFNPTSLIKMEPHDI
# Procedure, shortened: as §1
# ELK4 = target: T9, ELK4 (Homo sapiens, UniProt P28324-2 1-405); conditions: protein: recombinant; tags: N-terminal GST; dsDNA, one strand shown
# T9 sequence: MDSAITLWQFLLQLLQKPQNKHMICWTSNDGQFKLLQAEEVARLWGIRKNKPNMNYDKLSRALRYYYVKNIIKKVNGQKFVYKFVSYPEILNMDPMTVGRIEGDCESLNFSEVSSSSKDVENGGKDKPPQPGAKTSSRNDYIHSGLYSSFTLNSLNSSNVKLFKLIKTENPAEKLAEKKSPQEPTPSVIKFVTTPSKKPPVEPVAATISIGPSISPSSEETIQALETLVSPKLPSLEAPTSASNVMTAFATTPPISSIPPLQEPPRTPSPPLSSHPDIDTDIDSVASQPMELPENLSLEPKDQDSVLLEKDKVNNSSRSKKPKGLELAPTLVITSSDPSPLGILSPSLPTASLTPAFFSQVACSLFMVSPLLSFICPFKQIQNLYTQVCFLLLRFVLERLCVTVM
# Procedure, shortened: as §1
# ETV2 = target: T10, ETV2 (Homo sapiens, UniProt O00321 1-342); conditions: protein: recombinant; tags: N-terminal GST; dsDNA, one strand shown
# T10 sequence: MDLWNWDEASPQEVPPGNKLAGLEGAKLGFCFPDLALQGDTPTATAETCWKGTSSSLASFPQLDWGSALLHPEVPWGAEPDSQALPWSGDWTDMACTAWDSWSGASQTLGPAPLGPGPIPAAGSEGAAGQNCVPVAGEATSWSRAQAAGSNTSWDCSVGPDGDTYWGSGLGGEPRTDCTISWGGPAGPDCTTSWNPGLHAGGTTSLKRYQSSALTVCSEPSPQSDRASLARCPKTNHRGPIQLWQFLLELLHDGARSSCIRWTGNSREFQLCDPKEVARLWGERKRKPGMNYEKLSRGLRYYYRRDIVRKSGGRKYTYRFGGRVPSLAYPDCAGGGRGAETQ
# Procedure, shortened: as §1
# ELF3 = target: T11, ELF3 (Homo sapiens, UniProt P78545 1-371); conditions: protein: recombinant; tags: N-terminal GST; dsDNA, one strand shown
# T11 sequence: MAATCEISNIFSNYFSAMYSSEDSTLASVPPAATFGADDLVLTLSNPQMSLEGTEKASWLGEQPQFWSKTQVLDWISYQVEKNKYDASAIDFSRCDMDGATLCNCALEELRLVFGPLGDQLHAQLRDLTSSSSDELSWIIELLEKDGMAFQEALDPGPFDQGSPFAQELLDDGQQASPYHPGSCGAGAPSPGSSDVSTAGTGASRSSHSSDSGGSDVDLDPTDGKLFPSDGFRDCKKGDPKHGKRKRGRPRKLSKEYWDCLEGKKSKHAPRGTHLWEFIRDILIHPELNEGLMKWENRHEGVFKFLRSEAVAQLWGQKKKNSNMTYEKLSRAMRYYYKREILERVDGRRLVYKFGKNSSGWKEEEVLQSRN
# Procedure, shortened: as §1
# ETV1 = ETV1 (Homo sapiens, UniProt P50549 1-477); conditions: protein: recombinant; tags: N-terminal GST; dsDNA, one strand shown
# Sequence of ETV1 (P50549 whole entry): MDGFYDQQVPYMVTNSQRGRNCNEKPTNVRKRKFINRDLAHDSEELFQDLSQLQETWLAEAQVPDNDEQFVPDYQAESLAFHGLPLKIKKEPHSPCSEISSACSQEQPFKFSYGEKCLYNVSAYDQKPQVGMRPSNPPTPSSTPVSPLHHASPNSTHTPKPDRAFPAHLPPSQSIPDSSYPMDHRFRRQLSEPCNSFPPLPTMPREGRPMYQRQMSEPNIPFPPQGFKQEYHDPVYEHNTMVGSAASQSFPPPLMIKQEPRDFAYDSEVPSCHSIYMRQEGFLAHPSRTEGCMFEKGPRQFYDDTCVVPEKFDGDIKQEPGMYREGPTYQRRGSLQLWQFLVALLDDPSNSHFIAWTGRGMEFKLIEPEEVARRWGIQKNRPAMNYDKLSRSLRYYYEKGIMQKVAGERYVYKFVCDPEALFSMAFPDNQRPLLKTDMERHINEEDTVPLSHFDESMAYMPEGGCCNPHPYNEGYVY
# Procedure, shortened: as §1
sequence,measurement,setting,value
AGTTTC,binding signal,FLI1,"1.23 fold enrichment (6-mer frequency, TF over GST control)"
same,binding signal,ELK1,"1.28 fold enrichment (6-mer frequency, TF over GST control)"
same,binding signal,GABPA,"1.29 fold enrichment (6-mer frequency, TF over GST control)"
same,binding signal,ERG,"1.3 fold enrichment (6-mer frequency, TF over GST control)"
same,binding signal,ELF1,"1.27 fold enrichment (6-mer frequency, TF over GST control)"
same,binding signal,EHF,"1.34 fold enrichment (6-mer frequency, TF over GST control)"
same,binding signal,SPI1,"1.22 fold enrichment (6-mer frequency, TF over GST control)"
same,binding signal,SPIB,"1.24 fold enrichment (6-mer frequency, TF over GST control)"
same,binding signal,ELK3,"1.46 fold enrichment (6-mer frequency, TF over GST control)"
same,binding signal,FEV,"1.23 fold enrichment (6-mer frequency, TF over GST control)"
same,binding signal,ETV5,"1.33 fold enrichment (6-mer frequency, TF over GST control)"
same,binding signal,HSF1,"1.38 fold enrichment (6-mer frequency, TF over GST control)"
same,binding signal,SPIC,"1.16 fold enrichment (6-mer frequency, TF over GST control)"
same,binding signal,ELF4,"1.2 fold enrichment (6-mer frequency, TF over GST control)"
same,binding signal,ELK4,"1.13 fold enrichment (6-mer frequency, TF over GST control)"
same,binding signal,ETV2,"1.21 fold enrichment (6-mer frequency, TF over GST control)"
same,binding signal,ELF3,"1.14 fold enrichment (6-mer frequency, TF over GST control)"
same,binding signal,ETV1,"1.29 fold enrichment (6-mer frequency, TF over GST control)"
